Assay outcomes from PubChem BioAssay.
HttQ103 aggreg: reduces HttQ103-GFP aggregates in PC12 cells; Potency, µM (titrated, usually from 46.1 µM), for inactives: at the top dose activity change, negative = inhibition, usual class: inhibitors; AID 1688; PC12 HttQ103-GFP aggregates, Acumen cytometry, 40 h; 220,000 tested, 1.1% active; further: on the % scale 0 is the no-effect control and ±100 the full control effect; nearly all actives have a fitted effect of over 60% in size
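PC12 cells with ecdysone-inducible HTT exon1 Q103-GFP, induced by 100 nM tebufenozide, given compounds in a concentration series. GFP aggregates (1–25 um, 6 SD above background) counted in lysates by laser-scanning cytometry, 488 nm excitation.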
HTT ATP protect: Huntington cell model cytoprotection by ATP luminescence; PC12 HTT-Q103 induced, cytoprotection, ATP luminescence, 40 h; Potency, µM (top dose mostly 56.4 µM), for the others: cytoprotection (ATP increase), hits mostly activators; 230,000 tested, 0.14% active; further: % of control where 0% means no effect; nearly all actives have a fitted effect of over 45% in size
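Huntington model: PC12 line, ecdysone-inducible HTTQ103 exon1–GFP, tebufenozide 100 nM. Test articles in a dose series. Endpoint luminescence from cellular ATP.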
ERK EGF inh: EGF-driven ERK pathway inhibition | 130,000 tested, 0.41% active | HEK293-V1b, EGF-stimulated phospho-ERK AlphaScreen | Potency, µM (doses to about 11.5 µM), inactives show at the top dose activity change, negative = inhibition, usual class: inhibitors;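 further: plate controls were stimulated vehicle wells for no effect and unstimulated vehicle basal for full effect; nearly all actives have a fitted effect of over 55% in size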
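In this qHTS, HEK293 cells with stable type-1 vasopressin (V1b) receptor were exposed to compound at 37C for 30 min, stimulated 5 min with EGF at 25 nM, lysed, and probed for phospho-ERK by AlphaScreen.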
Numbers without * were called inactive; ? = inconclusive; / = not tested or not shown; [ ] = remark or other dose. The list is not random: actives were taken first. Their share in the collection is about 1.4%. The call rests on the fitted dose curve; in most records, active means well fitted curve in the direction sought with a large enough effect; inconclusive means small, poorly fitted or top-dose-only effect, or another doubt; inactive means no such curve, though single readings can be large; an effect the other way counts as inactive or inconclusive. Potency means the concentration at half of the fitted maximal effect.

SMILES | HttQ103 aggreg | HTT ATP protect | ERK EGF inh
O=S(=O)(c1cccs1)N1CCN(C/C=C/c2ccccc2)CC1 | -31% | 4%[10 µM] | /
CCN1/C(=C\C(=S)Nc2ccccc2)Sc2ccccc21 | 17%[9.22 µM] | 23%[10 µM] | 5%
O=C(COC(=O)CCSc1ccc(Cl)cc1)NCc1ccccc1Cl | 16µM* | / | -1%
COc1ccccc1N1CCN(Cc2ccc(O)c3ncccc23)CC1 | 1.1µM* | -77%[10 µM] | /
CC(C)(C)c1ccc(S(=O)(=O)NCCc2ccncc2)cc1 | 22µM* | -18% | /
CCNC(=O)OCC(CC)NC(=O)OCC(C)C (configuration not stated) | 5% | -4% | /
C#CCCCC(=O)Nc1ccccc1 | / | 10% | 1%
OC1CC2CC[C@H](C1)N2CCCN1c2ccccc2Sc2ccc(Cl)cc21 (some centres not stated) | / | -4%[10 µM] | /
Cc1ccc(-n2nnnc2Sc2ccc(S(=O)(=O)NCCN(C)C)cc2[N+](=O)[O-])cc1 | 22µM* | -52%[10 µM] | -10%
C=CCN=c1scc(-c2ccc(F)cc2)n1/N=C/c1ccccn1 | -23% | 37%[10 µM] | -4%
CN1/C(=C\C=C2/C(=O)Oc3ccccc3C2=O)C(C)(C)c2ccccc21 | 7.9µM* | / | 6%
Cc1ccc(-c2csc(NC(=O)C3CC(=O)N(Cc4ccco4)C3)n2)cc1 (configuration not stated) | -7% | 18%[10 µM] | -4%
Cc1ccc(C(=O)O[C@@H](C(=O)O)[C@@H](OC(=O)c2ccc(C)cc2)C(=O)O)cc1 (tested in a mixture with another compound) | / | -21%[1.9 µM] | /
CN(C)S(=O)(=O)Nc1ccccc1C(N)=O | 3.5µM* | -7% | /
Cc1ccc(Oc2ccc(C(=O)NCc3ccncc3)cc2)cc1 | 11µM* | -96% | -5%
Cc1nn(C)c(Cl)c1NC(=O)OCc1ccc(Cl)cc1Cl | 7.9µM* | -15% | /
O=C(O)c1ccccc1CN1CCC[C@@H](C(=O)O)C1 | / | -13%[10 µM] | /
O=C(c1ccccc1)c1ccc2nc(-c3ccc(NC(=O)c4ccccc4Br)cc3)[nH]c2c1 | -1% | -12% | ?
COC(=O)[C@@H]1C[C@H]1[C@@H](NC(=O)OCc1ccccc1)c1ccccc1 | / | 5% | /
O=C1[C@@H]2[C@@H]3C=C[C@H]([C@@H]2C(=O)N1CN1CCSCC1)[C@@H]1[C@@H]2C(=O)N(CN4CCSCC4)C(=O)[C@@H]2[C@H]31 | / | -21%[10 µM] | /
CC(C)[C@@H](OCc1ccccc1)[C@H](C)/C=N\O[C@@H](C)c1cn([C@@H]2COC[C@@H]2O)nn1 | / | -8%[10 µM] | /
CO[C@H]1COC(=O)C/C=C\[C@H](C)[C@@H](OC)COC(=O)[C@@H](C)NC(=O)C/C=C\[C@@H]1C | / | -16%[10 µM] | /
COc1ccc(Nc2nc(N3CCCCC3)c3ccccc3n2)cc1 | 18µM* | -82% | /
Cc1ccccc1CNC(=O)c1ccccc1C(=O)O | 0.0089µM* | / | 2%
COc1cccc(-c2nnc3n2N=C(c2cc(OC)ccc2OC)CS3)c1 | -8% | -64% | /
SMILES | HttQ103 aggreg | HTT ATP protect | ERK EGF inh
COc1ccc(NC(=O)c2cccc(OC(F)F)c2)cc1Cl | -16% | -7% | /
O=C(CSc1nc2cc(Cl)ccc2s1)N1CCN(C(=O)c2ccco2)CC1 | 10% | 3%[10 µM] | /
O=C(/C=C/c1cccnc1)c1cc(F)ccc1O | 6%[9.22 µM] | 20%[10 µM] | 4%[57.5 µM]
CCC/C=C(\CCC)C(NS(=O)(=O)c1ccccc1)c1ccc(C(F)(F)F)cc1 (configuration not stated) | / | -56% | -8%
COC(=O)NC(/C(C(=O)OC)=C(\C)NCc1ccccc1)c1ccc2ccccc2c1 (configuration not stated) | / | -2%[10 µM] | /
CCC(=O)N1Cc2ccccc2-c2ccccc2C1=O | 5.6µM* | 3%[0.074 µM] | /
COc1ncc2nc(-c3cn(C)c4ccccc34)c(=O)n(C[C@H]3CCCO3)c2n1 | / | -15% | /
c1ccc(-c2csc3ncnc(NCc4ccccn4)c23)cc1 | 5%[9.22 µM] | 43%[10 µM] | ?
Cc1cc(C)nc(NCCCc2ccccc2)n1 | 4% | -7%[10 µM] | 8%
COc1ccc(-n2ncc3c(N4CCN(Cc5ccccc5)CC4)ncnc32)cc1 | ? | / | 32µM*
COC(=O)c1c(C)[nH]c(C)c1-c1ccccc1Cl | 8.9µM* | -15% | /
C=CCOC(=O)N[C@@H](CC(C)C)/C(C(=O)OC)=C(\C)NCc1ccccc1 | / | 20% | 3%
COC(=O)C/C=C1\c2ccccc2[C@H](OC)[C@H]1C | / | 0%[10 µM] | /
Cn1c(-c2nc(-c3ccccc3)cs2)nc2ccccc21 | / | / | 14%
Oc1ccc(C(c2nnnn2C2CCCCC2)N2CCOCC2)cc1 (configuration not stated) | 2.8µM* | / | 0%
CC(C)(C)CC(C)(C)N=C1NS(=O)(=O)c2cc([N+](=O)[O-])ccc21 | -2% | -32% | -7%
CCCN1C(=O)/C(=C\C=C2\N(CC)c3ccccc3C2(C)C)SC1=S | -14%[9.22 µM] | -1%[10 µM] | ?
OC(CNc1ccccc1)COc1ccc(OCC(O)CNc2ccccc2)cc1 (configuration not stated) | 11µM* | -75% | /
CN(C)Cc1c(O)ccc2ccccc12 | -21%[9.22 µM] | -6%[10 µM] | 11%[57.5 µM]
O=C(COC(=O)c1oc2ccccc2c1CSc1ccc(Cl)cc1)NC1CCCC1 | -10% | -3%[10 µM] | 5%
